According to PubChem BioAssay (EPA / NIEHS):
The source made the active and inactive calls. Rule for the calls: active = hit-call score of the fitted dose curve at least 0.9, where 1 is the maximum; inactive = score below 0.9.

How the values were obtained:
[1] = ATG_CRE_CIS: Attagene CIS-FACTORIAL HepG2 Assay for human cAMP Responsive Element (CRE) binding protein 3 (AID 2282926); settings: HepG2 CRE cis-reporter, Attagene multiplexed mRNA; actives raise or lower the signal
Procedure, shortened: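 Endogenous CRE-binding activity in HepG2 is reported through a cis-regulated transfected reporter. Following a day of exposure, mRNA levels are determined by reverse transcription PCR and fluorescent fragment analysis; fits run in both directions versus DMSO.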

[2] = biological target: CCAAT/enhancer-binding protein beta (Homo sapiens) (UniProt P17676); test: ATG_C_EBP_CIS: Attagene CIS-FACTORIAL HepG2 Assay for human CCAAT/Enhancer Binding Protein (C/EBP) beta (AID 2282927); settings: HepG2 Attagene cis-factorial transcription factor reporter; actives raise or lower the signal
Procedure, shortened: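 Endogenous C/EBPb-driven reporter transcripts measured in transfected human HepG2 cells at 24 h via RT-PCR and capillary electrophoresis of labelled fragments. Activity fitted in both directions relative to DMSO baseline.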

[3] = ATG_CMV_CIS: Attagene CIS-FACTORIAL HepG2 Assay for human CMV (Internal Marker) (AID 2282928); settings: HepG2 CMV promoter reporter, transcription factor profiling; actives raise or lower the signal;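 note: endpoint acts as a background internal control marker rather than a target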
Procedure, shortened: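 After transient transfection of HepG2 with reporter transcription units driven by cis-regulatory promoters, cells receive test chemical for 24 h. Labeled reporter amplicons, digested with HpaI, are sized and quantified by capillary electrophoresis against DMSO.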

[4] = ATG_AP_2_CIS: Attagene CIS-FACTORIAL HepG2 Assay for human Activator Protein 2 (AP-2) (AID 2282932); settings: HepG2 AP-2 cis-reporter, Attagene transcription factor profiling; actives raise or lower the signal
Procedure, shortened: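 Step one: transient transfection of HepG2 with reporter transcription units. Step two: 24 h chemical exposure. Step three: RNA extraction, RT-PCR, labelled fragment analysis by capillary electrophoresis; DMSO serves as baseline.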

[5] = ATG_BRE_CIS: Attagene CIS-FACTORIAL HepG2 Assay for human Bone Morphogenetic Protein (BMP) Response Element (BRE) (AID 2282933); settings: HepG2 BMP response element reporter, Attagene transcription factor profiling; actives raise or lower the signal
Procedure, shortened: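 HepG2 cells transiently transfected with CIS reporter units (endogenous TF activity, BMP response element), dosed 24 h. Reporter mRNA quantified by RT-PCR, fluorescent labelling and capillary electrophoresis; bidirectional fit vs DMSO baseline.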

[6] = biological target: Retinoic acid receptor alpha (Homo sapiens) (UniProt P10276); test: ATG_DR5_RAR_CIS: Attagene CIS-FACTORIAL HepG2 Assay for human Retinoic Acid Receptor Alpha (RARE), DR5 submotif (AID 2282934); settings: HepG2 Attagene cis-factorial RARE DR5 reporter, mRNA; actives raise or lower the signal;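 for AC50: reporter responds to endogenous RAR alpha beta and gamma in HepG2 not RARA alone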
Procedure, shortened: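 Reporter transcripts from a DR5-regulated unit, measured via RT-PCR plus capillary electrophoresis, reflect endogenous RAR activity in transiently transfected human HepG2 liver cells. Exposure lasted 24 h; gain or loss of signal scored against DMSO.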

[7] = biological target: Transcription factor E2F1 (Homo sapiens) (UniProt Q01094); test: ATG_E2F_CIS: Attagene CIS-FACTORIAL HepG2 Assay for human E2F Transcription Factor 1 (AID 2282935); settings: HepG2 Attagene cis-reporter, E2F reporter RNA transcripts; actives raise or lower the signal
Procedure, shortened: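 Total RNA from 24 h-treated, reporter-transfected HepG2 cells undergoes DNase I treatment, oligo(dT) reverse transcription, PCR and 6-FAM primer extension before capillary electrophoresis.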

[8] = ATG_E_Box_CIS: Attagene CIS-FACTORIAL HepG2 Assay for human Enhancer Box (E-box) (AID 2282936); settings: HepG2 E-box cis-reporter transcription, actives raise or lower the signal
Procedure, shortened: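 DMSO served as negative control and baseline for bidirectional fitting. Human hepatoma HepG2 cells, transiently transfected with cis-reporter constructs, were dosed 24 h; reporter mRNA read by RT-PCR and capillary electrophoresis.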

[9] = ATG_M_61_CIS: Attagene CIS-FACTORIAL HepG2 Assay for M61 Transcription Factor (Internal Marker) (AID 2282937); settings: HepG2 Attagene CIS-FACTORIAL M61 internal marker reporter; actives raise or lower the signal
Procedure, shortened: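 Human liver HepG2, transient MRTU transfection (cis promoter elements), 24 h compound. Total RNA → oligo(dT) RT → PCR → FAM label → HpaI → CE. Internal background marker; bidirectional fitting, DMSO = baseline.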

[10] = ATG_EGR_CIS: Attagene CIS-FACTORIAL HepG2 Assay for human Early Growth Response 1 (EGR1) (AID 2282938); settings: HepG2 Attagene CIS-FACTORIAL EGR reporter mRNA; actives raise or lower the signal
Procedure, shortened: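 Transient transfection of human HepG2 with multiple cis-regulated reporter units, chemical exposure 24 h, total RNA isolated. Reverse transcription, PCR, fluorescent labelling and capillary electrophoresis quantify reporter transcripts; activity fitted bidirectionally against DMSO.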

[11] = ATG_M_19_CIS: Attagene CIS-FACTORIAL HepG2 Assay for M19 Transcription Factor (Internal Marker) (AID 2282939); settings: HepG2 Attagene CIS-FACTORIAL M19 internal marker reporter; actives raise or lower the signal
Procedure, shortened: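 HepG2 cells transiently transfected with cis-regulated multiplexed reporter units, dosed 24 h. Reporter mRNA quantified by RT-PCR and capillary electrophoresis; internal background marker fitted bidirectionally versus DMSO.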

[12] = ATG_ERE_CIS: Attagene CIS-FACTORIAL HepG2 Assay for Estrogen Response Element (ERE) (AID 2282940); settings: HepG2 ERE cis-reporter, Attagene RNA transcript; actives raise or lower the signal
Procedure, shortened: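 HepG2 cells transiently transfected with multiplexed cis-element reporter units, measuring endogenous transcription factor activity; ERE reporter mRNA quantified after 24 h exposure by RT-PCR, fluorescent labelling, HpaI digestion and capillary electrophoresis. Bidirectional change versus DMSO.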

[13] = biological target: Aryl hydrocarbon receptor (Homo sapiens) (UniProt P35869); test: ATG_Ahr_CIS: Attagene CIS-FACTORIAL HepG2 Assay for human Aryl Hydrocarbon Receptor (Ahr) (AID 2282930); settings: HepG2 AhR cis-factorial reporter transcription; actives raise or lower the signal
Procedure, shortened: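 Reporter mRNA levels, quantified by RT-PCR and fluorescent capillary electrophoresis, reflect endogenous AhR transcriptional activity in HepG2 cells carrying transfected cis-promoter reporter constructs. Readout at 24 h post-dose; gain or loss fitted against DMSO baseline.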

[14] = ATG_AP_1_CIS: Attagene CIS-FACTORIAL HepG2 Assay for human Activator Protein 1 (AP-1) (AID 2282931); settings: HepG2 Attagene cis-factorial AP-1 reporter mRNA; actives raise or lower the signal
Procedure, shortened: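 Transient MRTU transfection of HepG2 → 24 h chemical treatment → RNA isolation, RT-PCR, 6-FAM labelling, HpaI digest → capillary electrophoresis. Fit: bidirectional, DMSO negative control.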

[15] = ATG_DR4_LXR_CIS: Attagene CIS-FACTORIAL HepG2 Assay for human Liver X Receptor (LXR), DR4 submotif (AID 2282929); settings: HepG2 Attagene DR4 cis-reporter, mRNA transcription; actives raise or lower the signal
Procedure, shortened: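 HepG2, transient MRTU transfection, cis-element (DR4) promoter; 24 h compound exposure; total RNA → oligo(dT) RT → PCR → 6-FAM primer extension → HpaI cut → CE. Gain/loss vs DMSO, bidirectional fit.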

Measured: AC50

Transcription factor E2F1 (Homo sapiens), sequence (Q01094 whole entry, looked up): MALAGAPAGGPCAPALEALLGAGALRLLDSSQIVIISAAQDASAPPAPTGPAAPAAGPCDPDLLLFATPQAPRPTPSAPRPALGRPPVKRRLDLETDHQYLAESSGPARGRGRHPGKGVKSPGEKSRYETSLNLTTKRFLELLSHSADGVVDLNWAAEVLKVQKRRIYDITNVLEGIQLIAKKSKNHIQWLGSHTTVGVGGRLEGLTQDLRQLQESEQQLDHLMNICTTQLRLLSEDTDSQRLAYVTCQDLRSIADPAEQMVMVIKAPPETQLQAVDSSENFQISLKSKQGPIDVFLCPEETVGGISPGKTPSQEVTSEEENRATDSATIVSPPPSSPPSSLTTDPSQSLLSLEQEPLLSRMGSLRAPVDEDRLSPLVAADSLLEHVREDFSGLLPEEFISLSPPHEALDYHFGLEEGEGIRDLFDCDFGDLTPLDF
Retinoic acid receptor alpha (Homo sapiens), sequence (P10276 whole entry, looked up): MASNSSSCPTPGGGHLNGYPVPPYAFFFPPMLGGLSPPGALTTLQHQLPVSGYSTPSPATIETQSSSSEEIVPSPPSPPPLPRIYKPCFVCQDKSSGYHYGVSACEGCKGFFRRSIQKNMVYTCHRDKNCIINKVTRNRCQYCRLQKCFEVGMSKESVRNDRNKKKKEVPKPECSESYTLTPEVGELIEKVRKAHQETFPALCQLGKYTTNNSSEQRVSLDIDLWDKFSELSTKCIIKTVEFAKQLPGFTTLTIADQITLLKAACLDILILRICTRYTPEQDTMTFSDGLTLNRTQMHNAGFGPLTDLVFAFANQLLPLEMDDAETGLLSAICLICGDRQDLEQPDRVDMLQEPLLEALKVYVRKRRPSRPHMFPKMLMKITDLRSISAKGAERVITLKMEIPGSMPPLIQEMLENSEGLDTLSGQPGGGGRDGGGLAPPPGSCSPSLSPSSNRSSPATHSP
CCAAT/enhancer-binding protein beta (Homo sapiens), sequence (P17676 whole entry, looked up, the tested form may be a part): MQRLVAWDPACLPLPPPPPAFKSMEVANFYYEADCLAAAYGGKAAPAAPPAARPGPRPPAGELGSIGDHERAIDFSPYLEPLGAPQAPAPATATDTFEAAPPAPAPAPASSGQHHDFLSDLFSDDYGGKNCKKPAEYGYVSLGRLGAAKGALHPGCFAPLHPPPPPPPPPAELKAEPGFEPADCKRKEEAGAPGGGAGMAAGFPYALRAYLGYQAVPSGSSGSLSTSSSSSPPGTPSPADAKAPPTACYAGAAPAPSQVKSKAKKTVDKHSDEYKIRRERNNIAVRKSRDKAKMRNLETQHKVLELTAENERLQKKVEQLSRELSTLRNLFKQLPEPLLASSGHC
Aryl hydrocarbon receptor (Homo sapiens), sequence (P35869 whole entry, looked up): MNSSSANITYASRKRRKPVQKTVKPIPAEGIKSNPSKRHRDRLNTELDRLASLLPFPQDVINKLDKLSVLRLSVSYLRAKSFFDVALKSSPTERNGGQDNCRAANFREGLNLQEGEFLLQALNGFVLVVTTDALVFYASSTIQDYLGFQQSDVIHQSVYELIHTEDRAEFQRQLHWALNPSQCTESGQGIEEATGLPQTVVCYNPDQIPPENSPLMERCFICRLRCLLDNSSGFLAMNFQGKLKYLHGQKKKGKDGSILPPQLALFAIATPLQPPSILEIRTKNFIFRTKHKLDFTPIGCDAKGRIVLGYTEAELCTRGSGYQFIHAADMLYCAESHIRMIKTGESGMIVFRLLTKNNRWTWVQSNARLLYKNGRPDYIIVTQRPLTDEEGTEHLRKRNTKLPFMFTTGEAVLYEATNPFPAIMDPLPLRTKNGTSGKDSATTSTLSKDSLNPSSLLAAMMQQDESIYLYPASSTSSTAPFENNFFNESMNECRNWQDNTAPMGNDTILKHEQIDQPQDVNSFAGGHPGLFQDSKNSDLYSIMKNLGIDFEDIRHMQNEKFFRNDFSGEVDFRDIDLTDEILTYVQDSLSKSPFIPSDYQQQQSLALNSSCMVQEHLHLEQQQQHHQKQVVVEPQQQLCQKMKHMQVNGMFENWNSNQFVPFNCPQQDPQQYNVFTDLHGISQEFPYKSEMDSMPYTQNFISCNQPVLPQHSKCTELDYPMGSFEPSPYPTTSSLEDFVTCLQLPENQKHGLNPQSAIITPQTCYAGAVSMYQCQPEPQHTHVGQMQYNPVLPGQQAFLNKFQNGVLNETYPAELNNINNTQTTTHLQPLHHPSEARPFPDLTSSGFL

Nc1nc(=S)[nH][nH]1
not listed: [13] | [14] | [15]
inactive: all other assays above

O=C(O)CC(O)(CC(=O)O)C(=O)O
not listed: [6] | [12] | [15]
inactive: all other assays above

CC(C)[C@@H](Nc1ccc(C(F)(F)F)cc1Cl)C(=O)OC(C#N)c1cccc(Oc2ccccc2)c1 (some centres undefined)
not listed: [15]
inactive: all other assays above

OC[C@@H](O)[C@H]1O[C@@H]2O[C@H](C(Cl)(Cl)Cl)O[C@@H]2[C@H]1O
not listed: [15]
inactive: all other assays above

CN(C)c1ccc(N=O)cc1
active: [3] 7.81 µM | [13] 8.04 µM | [8] 10.3 µM | [10] 13.5 µM
not listed: [15]
inactive: all other assays above

NC(=O)c1ccc(N)nc1
not listed: [12] | [13] | [14]
inactive: all other assays above

O=[N+]([O-])c1ccc(Cl)c([N+](=O)[O-])c1
active: [4] 6.06 µM | [8] 6.14 µM | [10] 6.18 µM
not listed: [15]
inactive: all other assays above

CC(C=O)Cc1ccc2c(c1)OCO2 (centres undefined)
not listed: [12] | [13] | [14]
inactive: all other assays above

O=S(=O)(Oc1ccc(Cl)cc1)c1ccc(Cl)cc1
active: [3] 49 µM | [15] 34.9 µM
not listed: [13] | [14]
inactive: all other assays above

CCOCn1c(-c2ccc(Cl)cc2)c(C#N)c(Br)c1C(F)(F)F
active: [1] 1.2 µM | [13] 170 µM | [4] 3.76 µM | [5] 1.1 µM | [6] 0.518 µM | [10] 1.83 µM
not listed: [15]
inactive: all other assays above

N#CCC#N
active: [6] 63.4 µM
not listed: [15]
inactive: all other assays above

CC(F)(F)CC(F)(F)F
not listed: [12] | [13] | [14]
inactive: all other assays above

NNCCO
active: [13] 25.7 µM
not listed: [12] | [15]
inactive: all other assays above

COCCl
not listed: [12] | [14] | [15]
inactive: all other assays above

CCCCCCCCCCCCN(C)C
active: [3] 33.4 µM | [4] 33.4 µM | [6] 57.4 µM | [8] 7.96 µM | [10] 53.9 µM
not listed: [13] | [15]
inactive: all other assays above

CC(=O)CN(CC(C)=O)N=O
not listed: [15]
inactive: all other assays above

CC(=Cc1ccccc1)[N+](=O)[O-]
active: [3] 19.3 µM | [14] 19.9 µM | [4] 16.6 µM | [7] 13.5 µM | [8] 17 µM
not listed: [15]
inactive: all other assays above

C=CCCl
not listed: [15]
inactive: all other assays above

O=C(Cl)OCCOCCOC(=O)Cl
not listed: [15]
inactive: all other assays above

C=CC(=O)OCC(COC(=O)C=C)(COC(=O)C=C)COC(=O)C=C
active: [3] 8.92 µM | [14] 33.4 µM | [4] 33.4 µM | [8] 7.14 µM | [10] 8.31 µM
not listed: [12] | [15]
inactive: all other assays above
